# Measurements as given in PubChem BioAssay (NCI).
# About 83,000 compounds went through this panel and 20% of them were active in at least one assay; those are over-represented in the sample as a whole.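 Note: values are percent growth. 100 is the growth of untreated cells, values between 100 and 0 indicate rising inhibition; between -100 and 0 indicates cell death.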 Values without a mark were called inactive. The source made the active and inactive calls. How the source made its calls: active means growth percent below 10; inactive means the rest.
# How the values were obtained:
# Assay in all cases: NCI-60 one-dose screen, 48 h (100 = growth as untreated, 0 = no growth, -100 = all killed)
# Conditions in all cases: 10 µM unless noted
# HCT-15 colon = test system: HCT-15 colon
# HT29 colon = test system: HT29 colon
# SNB-75 CNS = test system: SNB-75 CNS
# SNB-19 CNS = test system: SNB-19 CNS
# U251 CNS = test system: U251 CNS
# PC-3 prostate = test system: PC-3 prostate
# SK-MEL-5 melanoma = test system: SK-MEL-5 melanoma
# UACC-62 melanoma = test system: UACC-62 melanoma
# LOX IMVI melanoma = test system: LOX IMVI melanoma
# SK-MEL-28 melanoma = test system: SK-MEL-28 melanoma
# SK-MEL-2 melanoma = test system: SK-MEL-2 melanoma
# EKVX NSCLC = test system: EKVX NSCLC
# SN12C renal = test system: SN12C renal
# UO-31 renal = test system: UO-31 renal
# TK-10 renal = test system: TK-10 renal
# ACHN renal = test system: ACHN renal
# CAKI-1 renal = test system: CAKI-1 renal
# CCRF-CEM leukemia = test system: CCRF-CEM leukemia
# MOLT-4 leukemia = test system: MOLT-4 leukemia
# A498 renal = test system: A498 renal
SMILES,growth (HCT-15 colon) [%],growth (HT29 colon),growth (SNB-75 CNS) [%],growth (SNB-19 CNS) [%],growth (U251 CNS),growth (PC-3 prostate),growth (SK-MEL-5 melanoma) [%],growth (UACC-62 melanoma),growth (LOX IMVI melanoma) [%],growth (SK-MEL-28 melanoma) [%],growth (SK-MEL-2 melanoma) [%],growth (EKVX NSCLC) [%],growth (SN12C renal) [%],growth (UO-31 renal) [%],growth (TK-10 renal) [%],growth (ACHN renal) [%],growth (CAKI-1 renal),growth (CCRF-CEM leukemia),growth (MOLT-4 leukemia),growth (A498 renal) [%]
COc1ncnc2[nH]cc(CN3CCN(c4ccc(F)cc4)CC3)c12,104,91.2%,100,102,99.2%,100%,103,106%,106,114,103,97.9,102,94.3,90.1,104,98.8%,97.1%,105%,
O=C1C=CN2C(=O)CC=CC2[C@@H]1O (stereo not given in full),138,110%,94.1,130,120%,94.9%,109,115%,100,110,113,121,106,78.2,118,109,109%,96.3%,109%,108
O=C(Nc1ccc(Br)cc1)c1ccc(Cl)c(Cl)c1,32.3,40.1%,38.6,35,32.4%,-22% (active),49.4,43.6%,33.3,73,102,24,60.7,59.1,107,18.1,8.9% (active),1.53% (active),23.3%,
Clc1nnc2c3ccccc3ccn12,99.9,113%,82.2,110,102%,93%,97.7,102%,109,119,108,105,109,98.8,106,105,93%,92.6%,104%,
C=CCN(CC#N)CC=C,116,94.5%,96.2,109,100%,91%,94.9,102%,101,104,117,100,102,92.4,103,109,107%,,102%,112
COC(=O)CSc1ccc(Cl)cc1,106,103%,94.9,103,103%,107%,114,114%,102,108,104,101,121,93.3,104,104,95.1%,,88.8%,79.9
CCC(=O)OCc1ccc(OC)cc1,108,102%,104,100,97.3%,88.1%,108,105%,98,111,112,107,91,82,107,103,96.6%,99.4%,95.3%,
COc1cc2ncnc(Nc3ccc(S(=O)(=O)Nc4cc(C)on4)cc3)c2cc1OCCCN1CCN(c2ccc([N+](=O)[O-])cc2)CC1,105,107%,91.9,100,97.1%,104%,111,94.4%,96.1,112,109,116,102,79.2,103,109,92.8%,99.1%,111%,
CC(C)OC1OC(OC(C)C)C(OC(C)C)OC1OC(C)C (stereo not given),98.1,95.8%,99,90.9,90.3%,91.8%,110,85.9%,102,106,95.1,103,94.6,92.5,102,95.1,93.9%,93.4%,80.2%,
CC1(C)OC2OC3C(CN)OC(c4ccccc4)OC3C2O1 (stereo not given),125,106%,92.4,110,104%,97.1%,106,105%,97.9,114,103,103,103,103,104,103,92.5%,104%,5.53% (active),
ClC1(Cl)C2CCCCCCC21 (stereo not given),107,97.5%,97.2,99.6,109%,98.7%,110,103%,108,107,93,107,108,93.4,92.1,110,98.3%,109%,109%,
OC(CCCCCCCCC(O)CN1CCc2ccccc2C1)CN1CCc2ccccc2C1 (stereo not given),95.1,114%,95.4,105,101%,98.9%,95.2,101%,96.4,108,111,89.5,105,86.1,103,110,92.6%,,110%,107
O=C(O)CSc1ccc(NCc2oc(CO)cc(=O)c2O)cc1,107,99.5%,87,110,103%,98.8%,99.8,102%,91.7,104,119,106,98.2,80,111,97.3,98.4%,,88.3%,106
CC(C)C/C=C/C=C/C(=O)N[C@@H](CC(N)=O)C(=O)N[C@@H]1C(=O)N[C@H](c2ccc(O)cc2)C(=O)N[C@H](CCCN)C(=O)N[C@H]([C@@H](C)O)C(=O)N[C@H](c2ccc(O)cc2)C(=O)N[C@H](c2ccc(O)cc2)C(=O)N[C@H]([C@H](C)O)C(=O)N[C@H](Cc2ccccc2)C(=O)N[C@H](CCCN)C(=O)N[C@H](c2ccc(O[C@H]3O[C@@H](CO)[C@@H](O)[C@@H](O)[C@H]3O[C@@H]3O[C@H](CO)[C@H](O)[C@H](O)[C@@H]3O)cc2)C(=O)N[C@H]([C@H](C)O)C(=O)N[C@H](c2ccc(O)cc2)C(=O)NCC(=O)N[C@H](CC(C)C)C(=O)N[C@H](C)C(=O)N[C@H](c2ccc(O)c(Cl)c2)C(=O)O[C@@H]1C(N)=O,70,24.2%,81.9,21,-19% (active),83.3%,26.2,-4.24% (active),36.8,22.8,88.2,92.7,94.5,118,74.5,111,97.1%,,38.8%,199
Nc1cc(C(=O)O)cc(C(=O)O)c1,111,97.2%,99.2,111,108%,96.8%,108,104%,115,115,89.6,105,96.3,84.8,101,109,104%,,90.1%,98
COc1cc(-c2nc(-c3ccc(-c4nc5ccc(F)cc5[nH]4)cc3)no2)cc(OC)c1OC,19.4,9.19% (active),76.6,73.1,46.1%,6.63% (active),20.7,20.9%,24.8,60.6,55.6,46.9,66.1,19.8,93,36.7,47.3%,8.61% (active),21.1%,
